Screening data deposited in PubChem BioAssay by National Center for Advancing Translational Sciences (NCATS).
Most compounds without a hit are left out; they make up all but 8% or so of the library.
HCV inhibitor = blocks hepatitis C virus | Potency, µM (highest dose often 41.8 µM), hits mostly inhibitors | actives 3.4% (n = 340,000) | Huh7.5.1 HCVcc-Cre infection, luciferase reporter, 44 h; active = well fitted inhibition curve with a large enough effect; inconclusive = small, poorly fitted or top-dose-only effect, or another doubt; inactive = no such curve, though single readings can be large or run the other way
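1,000 cells/well; 4 h culture; + compound; + HCVcc-Cre (~0.5 moi); 44 h; luciferase substrate, RT 15 min; read 15 sec.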
HCMV inh = inhibitors of human cytomegalovirus | HFF cells, HCMV-luciferase reporter, 72 h; stronger effect = lower value | actives 4.5% (n = 410,000) | activity change, negative = inhibition, % at 57.5 µM; in the data active = activity change below about -60%; inconclusive = no clear call, values can overlap the other calls; inactive = above about -39%
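Inhibition of viral replication was scored as loss of reporter luminescence in HFFs infected with HCMV-luciferase (MOI 1 PFU/cell) for 72 h; compounds tested at 2 doses, normalized to buffer and Salinomycin controls.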
LASV entry inh = inhibitors of Lassa virus binding or cell entry | Lassa virus pseudotype entry inhibition, cell reporter | Potency, µM (highest dose often 37.9 µM), hits mostly inhibitors | actives 1.2% (n = 300,000); calls by dose curve; tested in HEK293 cells; also: nearly all actives have a fitted effect of over 50% in size
SARS PLpro yeast = SARS-CoV PLP inhibition in yeast; actives 0.19% (n = 330,000); Potency, µM (highest dose often 32.9 µM), most hits filed as activators; S. cerevisiae expressing SARS-CoV PLpro, growth rescue; calls by dose curve; also: nearly all actives have a fitted effect of over 55% in size
FMDV antiviral = antivirals against foot and mouth disease virus; FMDV antiviral cell-based qHTS; Potency, µM (top dose mostly 57.9 µM), usual class: inhibitors; actives 1.2% (n = 410,000); AID 1159524; calls by dose curve; tested in HEK293T cells; also: read-out not given here; nearly all actives have a fitted effect of over 45% in size
MARV entry inh = blocks Marburg virus binding to or entry into cells. Marburg virus pseudotyped entry inhibition, cell reporter. Potency, µM (titrated, usually from 37.8 µM), actives largely listed as inhibitors. actives 1.8% (n = 300,000). AID 540276; calls by dose curve; tested in HEK293 cells
Numbers stand for hits; – = inactive; ? = inconclusive; · = no result shown; + = active, no number; ! = not active in a repeat.

SMILES	HCV inhibitor	HCMV inh	LASV entry inh	SARS PLpro yeast	FMDV antiviral	MARV entry inh
Cc1ccc2[nH]c(-c3ccc(Cl)cc3)c(C#N)c2c1	·	–	·	·	·	·
COc1ccc(-n2ncc3c(=O)n(CC(=O)Nc4ccc5c(c4)OCCO5)cnc32)cc1	–	-60.1	?	–	–	?
S=C(NCc1ccccc1)NCc1ccccn1	–	–	–	–	–	–
COc1ccc(NC(=O)CN2C(=O)NC(c3ccccc3)(c3ccccc3)C2=O)cc1	?	–	?	–	–	?
Cc1ccccc1OCC(=O)Nc1ccc2c(c1)Cc1ccccc1-2	–	–	–	–	–	–
CCOCc1cnc(C)nc1NCC(=O)c1c(C)[nH]c2ccccc12	–	-80	–	–	–	?
O=C(Nc1ccccn1)c1ccc2c(=O)n3c(nc2c1)CCCCC3	–	–	·	–	–	·
CCCCn1cnc2c(sc3nc4c(cc32)CSC(C)(C)C4)c1=O	–	–	–	–	–	–
O=C(Cc1coc2ccc3ccccc3c12)NCc1ccccc1	10µM	–	–	–	–	?
Oc1ccc(Cl)cc1Cc1ccccc1	–	–	·	·	–	·
O=C(c1csnn1)N1CCC[C@@]2(CCN(C(c3ccccc3)c3ccccc3)C2)C1	·	·	·	·	–	·
CC1(c2ccc(OC(F)F)cc2)NC(=O)N(CC(=O)Nc2cccc(F)c2)C1=O (centres undefined)	–	–	–	–	–	?
COc1cccc(CCc2nnc(CCC(=O)NC(C)Cc3cccs3)o2)c1 (centres undefined)	–	–	·	–	–	·
Cc1cccc(N2C(=O)C(Oc3ccc(Cl)cc3Cl)C2C(=O)O)c1C (centres undefined)	–	–	–	–	?	–
Cc1ccc(-c2nc(=S)c3c(n2Cc2ccco2)CC(C)(C)OC3)cc1	–	·	–	–	?	13µM
CCc1ccc(NC(=O)C(C)OC(=O)c2ccc(NS(=O)(=O)c3ccc(C)c([N+](=O)[O-])c3)cc2)cc1 (centres undefined)	11.2µM	–	?	–	–	?
CCN(CC)CCNC(=O)c1ccc2c(c1NCCO)C(=O)c1ccccc1C2=O	0.89µM	-109	·	–	–	·
COc1ccccc1CNc1ncnc2ccc(-c3ccoc3)cc12	·	·	·	·	–	·
O=C(NC1CCCCC1)c1ccc([N+](=O)[O-])o1	–	·	?	–	–	?
Cc1cc(C(=O)N2CCN(c3cccc(Cl)c3)CC2)c(C)o1	?	–	?	–	?	6.3µM
Cc1cc(C(=O)C(C)Sc2cccc[n+]2[O-])c(C)n1-c1ccc(Cl)cc1 (centres undefined)	4.47µM	–	?	–	–	?
CN(C)c1cccc2c1c(NC(=O)c1ccc(Cl)cc1)nn2C	?	–	–	–	–	–
COCCn1c(-c2ccc(SC)cc2)nc2c1c(=O)[nH]c(=O)n2CC(C)C	–	–	?	–	–	–
CCOC(=O)NN=C1C[C@@H](O)[C@@H](O)[C@@H]2[C@H]3C(=O)N([C@@H](C)c4ccccc4)C(=O)[C@@H]3CC[C@@H]12	·	·	·	·	·	–
CN(C)S(=O)(=O)c1cc(NC(=O)COC(=O)Cc2cccc3ccccc23)ccc1Cl	–	–	?	–	?	–
SMILES	HCV inhibitor	HCMV inh	LASV entry inh	SARS PLpro yeast	FMDV antiviral	MARV entry inh
O=C(/C=C/c1ccc(-c2cccc([N+](=O)[O-])c2)o1)N1CCOCC1	?	-61.2	–	–	–	?
O=C(CSc1ccc(-c2nc3ccccc3[nH]2)cn1)Nc1ccc(S(=O)(=O)N2CCCC2)cc1	–	–	–	–	–	–
Cc1c(C2Nc3ccccc3C2C)[nH]c2ccccc12 (centres undefined)	·	-85	·	·	·	·
C=CCN(CC=C)c1ncnc2[nH]ncc12	–	-86.0	–	·	–	–
CCCCN(CCCC)C1=C(C(=O)c2ccccc2)N(CC)S(=O)(=O)c2ccccc21	·	–	–	·	–	–
CC(=O)N1CCCc2cc(S(=O)(=O)N(C)CC(=O)Nc3ccc(C(C)C)cc3)ccc21	·	–	–	·	–	·
O=c1/c(=C/c2ccccn2)sc2nc3ccccc3n12	–	–	–	–	10µM	?
CN(c1ccccc1)S(=O)(=O)c1cccc(NC(=O)Cc2n[nH]c(=O)c3ccccc23)c1	10µM	?	·	–	?	·
Cc1c(C(=O)Nc2ccc(F)cc2)oc2ccc(S(=O)(=O)N3CCC4(CC3)OCCO4)cc12	4.47µM	-63.3	?	–	22.4µM	5.8µM
CC(=O)N1CCCc2cc(S(=O)(=O)N3CCCC(C(=O)N4CCN(c5ccccc5)CC4)C3)ccc21 (centres undefined)	11µM	+!	–	–	18µM	·
CC1CN(C(=O)c2ccc(NS(=O)(=O)c3ccc(C(C)(C)C)cc3)cc2)CC(C)O1 (centres undefined)	–	–	·	–	–	·
CC(=O)c1ccc(NC(=O)CC(c2cccs2)N2Cc3ccccc3C2=O)cc1 (centres undefined)	·	–	–	·	–	·
Cc1ccc(-c2nn(C)c(=O)c3ccccc23)cc1S(=O)(=O)NCCN(C)C	–	–	–	–	–	11.2µM
CCCN1C(C(=O)c2ccccc2)=C(OC(=O)c2ccc(F)cc2)c2ccccc2S1(=O)=O	·	-89.6	–	·	–	–
CCCN(CC(=O)Nc1cccc(Br)c1)CC(=O)Nc1ccc(F)c(F)c1F	?	–	–	–	–	?
O=C(c1ccc2c(c1)OCO2)C1CCCN(C2CCN(CCc3ccccc3)CC2)C1 (centres undefined)	3.55µM	–	?	–	–	7.08µM
COc1ccc2ncc3c(-c4ccc(C)c(C)c4)nn(CC(=O)Nc4ccccc4)c3c2c1	·	-92	–	·	–	·
Cc1cc(C)n2nc(SCC(=O)c3cc(C)n(CC4CCCO4)c3C)nc2n1 (centres undefined)	?	-70	–	–	?	–
S=C(Nc1ccccc1)Nc1nc2ccccc2n1CCOc1ccc(Cl)cc1	10µM	–	–	–	–	?
Cc1sc2ncnc(N3CCC(C(=O)NCC(=O)Nc4ccc(F)c(F)c4)CC3)c2c1C	8.9µM	–	?	–	?	?
COc1cccc(-n2c(O)c(C=NCc3ccc4c(c3)OCO4)c(=O)[nH]c2=O)c1	–	-105	–	–	–	–
CCSc1nnc(C(C)NC(=O)c2ccc(OC)cc2)n1C (centres undefined)	·	·	·	·	–	·
CCc1ccc(NC(=O)CSc2nc3ccccc3c(=O)n2CCCC(=O)NCCCN2CCOCC2)cc1	11µM	–	?	–	–	?
Cc1ccc(C2(C)NC(=O)N(CC(=O)Nc3nc(-c4ccccn4)cs3)C2=O)cc1 (centres undefined)	6.3µM	–	?	–	–	–
CCCCNS(=O)(=O)c1ccc(S(=O)(=O)NCc2ccncc2)cc1	10µM	-72	–	–	·	–
SMILES	HCV inhibitor	HCMV inh	LASV entry inh	SARS PLpro yeast	FMDV antiviral	MARV entry inh
O=C1C=CC(=O)c2c(O)cccc21	·	·	·	·	–	·
CC(C)N1C(=O)/C(=C/C=C/c2ccco2)C(=O)N(Cc2ccco2)C1=O	?	–	?	–	18µM	4µM
C/C(=N/NC(=O)c1ccc(Br)o1)C(C)C	–	–	?	–	–	?
CN1C(=O)/C(=C/c2ccc3c(c2)OCO3)N=C1c1ccccc1	–	-101	–	–	–	–
O=C(CSc1nc2c(sc3ccccc32)c(=O)n1CCCN1CCOCC1)NC1CCCC1	–	–	–	–	–	8.2µM
COc1cc2cc(C(c3nnnn3C3CCCC3)N3CCCCC3)c(=O)[nH]c2cc1OC (centres undefined)	–	–	?	–	–	–
